# Test results from PMC7862700, “An all-to-all approach to the identification of sequence-specific readers for epigenetic DNA modifications on cytosine”.
# Columns and labels:
# Assay in all cases: DAPPL (digital affinity profiling via proximity ligation, sequencing); 10 mM Tris-HCl pH 7.5, 50 mM NaCl, 1 mM DTT, 4% glycerol, room temperature, 30 min; GST-TFs on glutathione beads, 16-mer random dsDNA library, 0.1% formaldehyde crosslink after washing; high values mean tight binding
# FEV = target: T1, FEV (Homo sapiens, UniProt Q99581 1-238); conditions: protein: recombinant; tags: N-terminal GST; dsDNA, one strand shown
# T1 sequence: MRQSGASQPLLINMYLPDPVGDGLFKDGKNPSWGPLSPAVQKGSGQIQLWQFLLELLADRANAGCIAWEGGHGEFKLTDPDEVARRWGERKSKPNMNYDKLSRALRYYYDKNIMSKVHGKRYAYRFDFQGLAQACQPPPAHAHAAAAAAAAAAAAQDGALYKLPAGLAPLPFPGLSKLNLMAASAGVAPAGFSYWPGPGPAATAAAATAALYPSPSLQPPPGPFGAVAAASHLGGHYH
# Procedure, shortened: (§1)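 Human transcription factors were made in yeast as GST fusions, captured on glutathione beads and barcoded with DNA. With a tag-only sample included, the pool was incubated with 200 nmole of a random double-stranded 16-mer DNA library in Tris/NaCl/DTT/glycerol buffer at room temperature for 30 min, then crosslinked with 0.1% formaldehyde after washing, ligated by proximity, amplified and sequenced. For binding signal, each hexamer's read frequency for a factor is divided by its frequency for the tag-only sample.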
# ETV5 = ETV5 (Homo sapiens, UniProt P41161 1-510); conditions: protein: recombinant; tags: N-terminal GST; dsDNA, one strand shown
# Chain of ETV5 (P41161 whole entry): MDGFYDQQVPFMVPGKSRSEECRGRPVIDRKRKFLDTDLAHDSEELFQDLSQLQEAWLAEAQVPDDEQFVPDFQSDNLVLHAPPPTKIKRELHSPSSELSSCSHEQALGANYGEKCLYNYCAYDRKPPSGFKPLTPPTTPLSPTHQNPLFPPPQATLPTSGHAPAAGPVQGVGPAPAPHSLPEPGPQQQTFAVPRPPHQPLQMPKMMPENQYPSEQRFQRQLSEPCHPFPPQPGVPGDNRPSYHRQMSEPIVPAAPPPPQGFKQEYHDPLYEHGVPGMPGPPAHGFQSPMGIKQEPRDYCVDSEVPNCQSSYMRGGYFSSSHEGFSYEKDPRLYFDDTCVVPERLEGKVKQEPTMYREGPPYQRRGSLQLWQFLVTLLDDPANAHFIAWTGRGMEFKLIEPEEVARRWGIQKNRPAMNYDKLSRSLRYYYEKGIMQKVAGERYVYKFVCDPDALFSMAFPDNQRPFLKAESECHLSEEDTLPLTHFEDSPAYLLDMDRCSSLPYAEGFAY
# Procedure, shortened: as §1
# HSF1 = HSF1 (Homo sapiens, UniProt Q00613 1-529); conditions: protein: recombinant; tags: N-terminal GST; chain copies: 3; dsDNA, one strand shown
# Chain of HSF1 (Q00613 whole entry): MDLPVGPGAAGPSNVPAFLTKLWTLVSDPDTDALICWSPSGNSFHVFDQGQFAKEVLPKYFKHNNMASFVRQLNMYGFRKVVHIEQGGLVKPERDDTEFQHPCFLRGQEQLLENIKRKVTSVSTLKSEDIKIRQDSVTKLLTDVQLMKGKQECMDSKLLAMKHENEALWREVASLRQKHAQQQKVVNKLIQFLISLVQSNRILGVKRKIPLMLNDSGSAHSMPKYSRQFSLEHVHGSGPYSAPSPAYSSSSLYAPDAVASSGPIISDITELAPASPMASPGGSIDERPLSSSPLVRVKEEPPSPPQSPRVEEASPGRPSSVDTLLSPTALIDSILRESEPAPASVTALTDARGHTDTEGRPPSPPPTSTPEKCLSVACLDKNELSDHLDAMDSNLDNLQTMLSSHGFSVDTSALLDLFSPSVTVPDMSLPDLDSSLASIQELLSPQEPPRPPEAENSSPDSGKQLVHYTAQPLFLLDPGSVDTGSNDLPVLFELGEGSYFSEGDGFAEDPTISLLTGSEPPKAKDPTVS
# Procedure, shortened: as §1
# SPIC = target: T2, SPIC (Homo sapiens, UniProt Q8N5J4 1-248); conditions: protein: recombinant; tags: N-terminal GST; dsDNA, one strand shown
# T2 sequence: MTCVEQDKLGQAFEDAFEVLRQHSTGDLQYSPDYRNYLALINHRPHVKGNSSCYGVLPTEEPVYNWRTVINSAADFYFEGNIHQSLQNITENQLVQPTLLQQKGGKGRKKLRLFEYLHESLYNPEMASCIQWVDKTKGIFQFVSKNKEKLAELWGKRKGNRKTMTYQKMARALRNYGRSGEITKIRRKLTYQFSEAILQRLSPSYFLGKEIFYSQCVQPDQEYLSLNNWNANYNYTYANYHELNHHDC
# Procedure, shortened: as §1
# ELF4 = ELF4 (Homo sapiens, UniProt Q99607 1-663); conditions: protein: recombinant; tags: N-terminal GST; dsDNA, one strand shown
# Chain of ELF4 (Q99607 whole entry): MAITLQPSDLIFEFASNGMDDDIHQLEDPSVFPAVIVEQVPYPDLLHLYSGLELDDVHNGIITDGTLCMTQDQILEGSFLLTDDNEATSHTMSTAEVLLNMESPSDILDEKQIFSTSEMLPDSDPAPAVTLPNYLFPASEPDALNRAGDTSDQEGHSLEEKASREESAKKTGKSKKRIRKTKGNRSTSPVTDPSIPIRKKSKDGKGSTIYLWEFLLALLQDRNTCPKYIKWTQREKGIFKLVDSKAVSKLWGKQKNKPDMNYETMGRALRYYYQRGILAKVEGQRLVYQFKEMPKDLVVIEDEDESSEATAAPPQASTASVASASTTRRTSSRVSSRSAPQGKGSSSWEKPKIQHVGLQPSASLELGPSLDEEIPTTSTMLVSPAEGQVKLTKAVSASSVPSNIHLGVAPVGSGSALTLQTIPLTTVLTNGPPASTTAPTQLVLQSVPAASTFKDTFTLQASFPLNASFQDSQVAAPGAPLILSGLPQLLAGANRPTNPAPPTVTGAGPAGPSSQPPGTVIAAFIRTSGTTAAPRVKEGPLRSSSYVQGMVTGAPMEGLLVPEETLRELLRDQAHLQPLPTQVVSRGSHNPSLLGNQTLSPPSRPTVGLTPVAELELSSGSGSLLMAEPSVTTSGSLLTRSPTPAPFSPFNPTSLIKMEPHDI
# Procedure, shortened: as §1
# ELK4 = target: T3, ELK4 (Homo sapiens, UniProt P28324-2 1-405); conditions: protein: recombinant; tags: N-terminal GST; dsDNA, one strand shown
# T3 sequence: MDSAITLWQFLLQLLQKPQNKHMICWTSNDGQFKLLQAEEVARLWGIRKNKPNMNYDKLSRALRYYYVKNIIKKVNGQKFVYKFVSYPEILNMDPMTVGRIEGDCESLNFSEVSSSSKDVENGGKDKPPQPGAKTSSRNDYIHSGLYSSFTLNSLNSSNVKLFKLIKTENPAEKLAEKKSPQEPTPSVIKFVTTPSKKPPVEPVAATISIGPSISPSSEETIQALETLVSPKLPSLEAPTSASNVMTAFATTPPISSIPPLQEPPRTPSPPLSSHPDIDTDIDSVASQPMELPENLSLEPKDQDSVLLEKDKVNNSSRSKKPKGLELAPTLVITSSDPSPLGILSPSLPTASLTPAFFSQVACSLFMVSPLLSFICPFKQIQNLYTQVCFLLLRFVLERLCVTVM
# Procedure, shortened: as §1
# ETV2 = target: T4, ETV2 (Homo sapiens, UniProt O00321 1-342); conditions: protein: recombinant; tags: N-terminal GST; dsDNA, one strand shown
# T4 sequence: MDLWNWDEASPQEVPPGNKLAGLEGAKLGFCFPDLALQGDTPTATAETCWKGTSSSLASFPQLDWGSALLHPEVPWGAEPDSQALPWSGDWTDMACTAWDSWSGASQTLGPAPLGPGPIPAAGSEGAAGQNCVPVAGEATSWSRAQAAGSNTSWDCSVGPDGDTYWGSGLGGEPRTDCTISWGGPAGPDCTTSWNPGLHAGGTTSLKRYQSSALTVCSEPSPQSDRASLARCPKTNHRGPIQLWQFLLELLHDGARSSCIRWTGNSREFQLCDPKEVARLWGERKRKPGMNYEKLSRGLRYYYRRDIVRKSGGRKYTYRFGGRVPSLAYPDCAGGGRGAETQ
# Procedure, shortened: as §1
# ELF3 = target: T5, ELF3 (Homo sapiens, UniProt P78545 1-371); conditions: protein: recombinant; tags: N-terminal GST; dsDNA, one strand shown
# T5 sequence: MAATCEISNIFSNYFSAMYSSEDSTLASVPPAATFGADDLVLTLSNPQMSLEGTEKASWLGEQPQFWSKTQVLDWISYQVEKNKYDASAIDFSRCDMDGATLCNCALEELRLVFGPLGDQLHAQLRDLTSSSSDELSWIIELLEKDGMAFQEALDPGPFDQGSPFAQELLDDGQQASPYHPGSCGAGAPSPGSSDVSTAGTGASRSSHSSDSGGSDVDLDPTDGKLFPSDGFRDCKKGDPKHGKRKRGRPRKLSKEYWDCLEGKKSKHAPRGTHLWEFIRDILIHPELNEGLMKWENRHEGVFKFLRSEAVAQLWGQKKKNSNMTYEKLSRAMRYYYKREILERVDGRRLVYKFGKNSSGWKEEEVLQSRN
# Procedure, shortened: as §1
# CRX = CRX (Homo sapiens, UniProt O43186 1-299); conditions: protein: recombinant; tags: N-terminal GST; dsDNA, one strand shown
# Chain of CRX (O43186 whole entry): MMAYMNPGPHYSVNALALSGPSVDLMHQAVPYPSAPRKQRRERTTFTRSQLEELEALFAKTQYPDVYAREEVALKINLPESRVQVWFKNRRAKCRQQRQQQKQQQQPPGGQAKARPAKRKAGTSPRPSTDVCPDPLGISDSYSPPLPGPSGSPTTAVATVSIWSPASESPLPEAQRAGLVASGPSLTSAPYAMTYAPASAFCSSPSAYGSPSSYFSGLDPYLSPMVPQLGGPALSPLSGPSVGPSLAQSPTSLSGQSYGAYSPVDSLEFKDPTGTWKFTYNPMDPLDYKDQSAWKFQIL
# Procedure, shortened: as §1
# ETV1 = ETV1 (Homo sapiens, UniProt P50549 1-477); conditions: protein: recombinant; tags: N-terminal GST; dsDNA, one strand shown
# Chain of ETV1 (P50549 whole entry): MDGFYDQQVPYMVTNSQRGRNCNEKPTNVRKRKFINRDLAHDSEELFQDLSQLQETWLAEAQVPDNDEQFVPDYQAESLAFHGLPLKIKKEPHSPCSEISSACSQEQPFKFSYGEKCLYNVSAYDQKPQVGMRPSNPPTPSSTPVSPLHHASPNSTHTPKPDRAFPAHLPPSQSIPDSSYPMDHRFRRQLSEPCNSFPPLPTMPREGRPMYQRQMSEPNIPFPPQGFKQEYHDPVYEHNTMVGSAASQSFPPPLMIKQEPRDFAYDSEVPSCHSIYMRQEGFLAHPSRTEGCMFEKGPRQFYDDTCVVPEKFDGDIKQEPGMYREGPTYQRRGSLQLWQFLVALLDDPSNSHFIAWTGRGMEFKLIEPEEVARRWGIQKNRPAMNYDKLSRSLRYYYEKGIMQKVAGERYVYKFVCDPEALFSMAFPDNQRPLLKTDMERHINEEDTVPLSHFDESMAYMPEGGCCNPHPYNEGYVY
# Procedure, shortened: as §1
# ERF = target: T6, ERF (Homo sapiens, UniProt P50548 1-548); conditions: protein: recombinant; tags: N-terminal GST; dsDNA, one strand shown
# T6 sequence: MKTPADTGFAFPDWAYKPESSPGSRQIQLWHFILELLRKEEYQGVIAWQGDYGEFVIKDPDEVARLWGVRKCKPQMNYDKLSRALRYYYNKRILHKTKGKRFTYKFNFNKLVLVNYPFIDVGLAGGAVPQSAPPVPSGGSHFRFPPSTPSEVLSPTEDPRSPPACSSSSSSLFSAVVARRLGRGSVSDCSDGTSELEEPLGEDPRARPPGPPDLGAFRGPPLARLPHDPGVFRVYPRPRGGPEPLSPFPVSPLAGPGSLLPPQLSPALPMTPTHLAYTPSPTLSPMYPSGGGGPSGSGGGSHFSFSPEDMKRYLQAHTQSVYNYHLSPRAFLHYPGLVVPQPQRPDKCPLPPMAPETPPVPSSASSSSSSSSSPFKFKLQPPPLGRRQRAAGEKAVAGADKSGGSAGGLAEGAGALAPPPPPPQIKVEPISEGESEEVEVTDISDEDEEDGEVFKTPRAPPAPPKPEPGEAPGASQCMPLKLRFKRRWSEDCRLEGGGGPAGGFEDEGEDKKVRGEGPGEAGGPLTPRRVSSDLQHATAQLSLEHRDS
# Procedure, shortened: as §1
# ETV3L = target: T7, ETV3L (Homo sapiens, UniProt Q6ZN32 1-361); conditions: protein: recombinant; tags: N-terminal GST; dsDNA, one strand shown
# T7 sequence: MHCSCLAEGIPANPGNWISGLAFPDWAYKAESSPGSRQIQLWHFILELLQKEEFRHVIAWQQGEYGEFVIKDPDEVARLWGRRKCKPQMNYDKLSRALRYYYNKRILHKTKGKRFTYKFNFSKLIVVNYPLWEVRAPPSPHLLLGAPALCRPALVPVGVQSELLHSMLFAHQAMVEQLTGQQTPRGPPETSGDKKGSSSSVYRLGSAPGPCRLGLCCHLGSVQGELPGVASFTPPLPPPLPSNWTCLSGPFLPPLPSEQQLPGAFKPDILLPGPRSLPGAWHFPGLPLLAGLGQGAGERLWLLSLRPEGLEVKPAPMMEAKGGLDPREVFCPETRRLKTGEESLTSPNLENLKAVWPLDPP
# Procedure, shortened: as §1
# ETS2 = target: T8, ETS2 (Homo sapiens, UniProt P15036 1-469); conditions: protein: recombinant; tags: N-terminal GST; dsDNA, one strand shown
# T8 sequence: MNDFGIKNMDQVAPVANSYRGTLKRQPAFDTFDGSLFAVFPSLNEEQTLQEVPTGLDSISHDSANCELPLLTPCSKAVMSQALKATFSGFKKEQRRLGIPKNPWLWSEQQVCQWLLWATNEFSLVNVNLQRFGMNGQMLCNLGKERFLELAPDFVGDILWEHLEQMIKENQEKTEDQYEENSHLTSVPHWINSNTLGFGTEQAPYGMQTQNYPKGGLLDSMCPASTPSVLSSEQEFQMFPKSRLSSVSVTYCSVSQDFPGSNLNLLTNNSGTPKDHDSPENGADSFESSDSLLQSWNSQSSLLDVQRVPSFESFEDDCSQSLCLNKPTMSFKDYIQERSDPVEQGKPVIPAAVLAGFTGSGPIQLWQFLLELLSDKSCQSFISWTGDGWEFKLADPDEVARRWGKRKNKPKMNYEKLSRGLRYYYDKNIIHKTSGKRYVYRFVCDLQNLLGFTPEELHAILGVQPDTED
# Procedure, shortened: as §1
# SPDEF = target: T9, SPDEF (Homo sapiens, UniProt O95238 1-335); conditions: protein: recombinant; tags: N-terminal GST; dsDNA, one strand shown
# T9 sequence: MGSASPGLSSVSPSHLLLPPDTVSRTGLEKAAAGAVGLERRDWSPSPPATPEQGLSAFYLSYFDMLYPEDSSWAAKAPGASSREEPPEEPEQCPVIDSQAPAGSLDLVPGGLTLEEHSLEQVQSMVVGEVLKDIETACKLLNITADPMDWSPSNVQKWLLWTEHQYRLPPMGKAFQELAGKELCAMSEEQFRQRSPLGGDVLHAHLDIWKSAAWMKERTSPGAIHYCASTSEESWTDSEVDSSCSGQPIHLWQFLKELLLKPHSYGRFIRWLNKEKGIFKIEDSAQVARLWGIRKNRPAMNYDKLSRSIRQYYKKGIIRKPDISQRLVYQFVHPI
# Procedure, shortened: as §1
# ETV7 = target: T10, ETV7 (Homo sapiens, UniProt Q9Y603 1-341); conditions: protein: recombinant; tags: N-terminal GST; dsDNA, one strand shown
# T10 sequence: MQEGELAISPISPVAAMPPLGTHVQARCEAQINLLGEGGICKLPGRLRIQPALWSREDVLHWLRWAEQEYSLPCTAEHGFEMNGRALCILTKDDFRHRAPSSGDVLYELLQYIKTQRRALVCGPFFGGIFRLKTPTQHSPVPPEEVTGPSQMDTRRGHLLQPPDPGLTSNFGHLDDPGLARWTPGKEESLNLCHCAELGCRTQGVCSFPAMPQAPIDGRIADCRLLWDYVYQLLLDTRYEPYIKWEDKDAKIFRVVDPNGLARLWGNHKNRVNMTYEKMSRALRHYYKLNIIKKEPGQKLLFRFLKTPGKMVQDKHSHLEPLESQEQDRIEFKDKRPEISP
# Procedure, shortened: as §1
# ELF5 = target: T11, ELF5 (Homo sapiens, UniProt Q9UKW6-2 1-255); conditions: protein: recombinant; tags: N-terminal GST; dsDNA, one strand shown
# T11 sequence: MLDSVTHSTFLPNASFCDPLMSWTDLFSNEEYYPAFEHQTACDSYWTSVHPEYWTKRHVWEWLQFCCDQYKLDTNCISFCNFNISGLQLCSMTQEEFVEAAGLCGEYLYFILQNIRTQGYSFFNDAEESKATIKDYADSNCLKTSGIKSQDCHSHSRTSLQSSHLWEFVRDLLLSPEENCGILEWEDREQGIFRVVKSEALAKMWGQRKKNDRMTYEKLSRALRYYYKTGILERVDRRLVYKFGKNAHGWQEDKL
# Procedure, shortened: as §1
# ETV3 = target: T12, ETV3 (Homo sapiens, UniProt P41162-2 1-143); conditions: protein: recombinant; tags: N-terminal GST; dsDNA, one strand shown
# T12 sequence: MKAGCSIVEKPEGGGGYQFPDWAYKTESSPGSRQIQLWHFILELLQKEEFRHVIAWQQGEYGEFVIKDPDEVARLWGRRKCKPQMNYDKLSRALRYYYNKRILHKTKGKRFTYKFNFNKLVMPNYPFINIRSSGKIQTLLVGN
# Procedure, shortened: as §1
# ETV6 = ETV6 (Homo sapiens, UniProt P41212 1-452); conditions: protein: recombinant; tags: N-terminal GST; dsDNA, one strand shown
# Chain of ETV6 (P41212 whole entry): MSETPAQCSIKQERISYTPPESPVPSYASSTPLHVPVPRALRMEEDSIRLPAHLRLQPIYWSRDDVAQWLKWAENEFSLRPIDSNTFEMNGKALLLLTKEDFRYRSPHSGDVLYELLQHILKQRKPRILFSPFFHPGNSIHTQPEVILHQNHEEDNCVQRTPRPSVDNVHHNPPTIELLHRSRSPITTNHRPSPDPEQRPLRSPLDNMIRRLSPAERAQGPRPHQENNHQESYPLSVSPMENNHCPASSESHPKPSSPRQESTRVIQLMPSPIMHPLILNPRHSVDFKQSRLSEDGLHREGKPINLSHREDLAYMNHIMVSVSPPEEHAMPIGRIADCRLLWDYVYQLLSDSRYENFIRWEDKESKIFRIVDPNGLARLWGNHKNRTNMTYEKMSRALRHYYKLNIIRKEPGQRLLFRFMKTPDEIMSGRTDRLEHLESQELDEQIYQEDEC
# Procedure, shortened: as §1
sequence,measurement,setting,value
GACTCT,binding signal,FEV,"1.32 fold enrichment (6-mer frequency, TF over GST control)"
same,binding signal,ETV5,"1.26 fold enrichment (6-mer frequency, TF over GST control)"
same,binding signal,HSF1,"1.26 fold enrichment (6-mer frequency, TF over GST control)"
same,binding signal,SPIC,"1.55 fold enrichment (6-mer frequency, TF over GST control)"
same,binding signal,ELF4,"1.29 fold enrichment (6-mer frequency, TF over GST control)"
same,binding signal,ELK4,"1.28 fold enrichment (6-mer frequency, TF over GST control)"
same,binding signal,ETV2,"1.26 fold enrichment (6-mer frequency, TF over GST control)"
same,binding signal,ELF3,"1.28 fold enrichment (6-mer frequency, TF over GST control)"
same,binding signal,CRX,"1.13 fold enrichment (6-mer frequency, TF over GST control)"
same,binding signal,ETV1,"1.32 fold enrichment (6-mer frequency, TF over GST control)"
same,binding signal,ERF,"1.58 fold enrichment (6-mer frequency, TF over GST control)"
same,binding signal,ETV3L,"1.32 fold enrichment (6-mer frequency, TF over GST control)"
same,binding signal,ETS2,"1.36 fold enrichment (6-mer frequency, TF over GST control)"
same,binding signal,SPDEF,"1.21 fold enrichment (6-mer frequency, TF over GST control)"
same,binding signal,ETV7,"1.23 fold enrichment (6-mer frequency, TF over GST control)"
same,binding signal,ELF5,"1.22 fold enrichment (6-mer frequency, TF over GST control)"
same,binding signal,ETV3,"1.22 fold enrichment (6-mer frequency, TF over GST control)"
same,binding signal,ETV6,"1.16 fold enrichment (6-mer frequency, TF over GST control)"
